Experimental data reported in PubChem BioAssay.
For some assays here: Results with a measured potency or affinity are listed apart. Some of the results follow. Calls of active or inactive are those of the source.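 Rule for the calls, unless noted: active = membrane potential signal rise above negative control mean plus 3 SD in both duplicates, also active in the earlier TRPC4 screen; inactive = the rest.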

What was measured:
[1] = tested on: TRPC4 beta (transient receptor potential cation channel C4), mouse; assay: TRPC4 cation channel opening, retest – cell-based, Fluo4 calcium, HEK293 TRPC4beta/mu-opioid, duplicates, 10 µM, confirmation (AID 2426;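 active = fluorescence ratio normalized to control raised more than 50% in primary screen plus both repeat runs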); conditions: Fluo4 calcium fluorescence, at 10 µM; active compounds read high
[2] = tested on: transient receptor potential cation channel C4 beta (TRPC4), mouse; assay: TRPC4 cation channel opening, second retest – cell-based, second round, Fluo4, HEK293 TRPC4beta/mu-opioid, 1 µM, confirmation (AID 2461;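 active = primary screen active and over 50% activation in each of two duplicate runs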); conditions: Fluo4 calcium fluorescence, at 1 µM; active compounds read high
[3] = tested on: TRPC4 (transient receptor potential cation channel C4 beta), mouse; assay: potentiation of DAMGO EC20 TRPC4 response – cell-based, second round, Fluo-4, HEK293 TRPC4beta/mu-opioid, 1 µM, confirmation (AID 2554;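 active = primary screen hit whose fluorescence ratio, in both repeats, exceeds the weak agonist control mean by 3 SD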); conditions: DAMGO EC20, Fluo-4 calcium flux, at 1 µM; active compounds read high
[4] = tested on: TRPC4 beta (transient receptor potential cation channel C4), mouse; assay: potentiation of DAMGO EC20 TRPC4 response – cell-based, Fluo-4, HEK293 TRPC4beta/mu-opioid, confirmation (AID 2555;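 active = primary screen hit whose calcium fluorescence ratio, in both repeats, exceeds the weak agonist control mean by 3 SD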); conditions: DAMGO EC20, Fluo-4 calcium flux, at 10 µM; active compounds read high
[5] = molecular target: Short transient receptor potential channel 4 (Mus musculus) (UniProt Q9QUQ5); assay: blockers of DAMGO-evoked TRPC4 calcium flux – cell-based, Fluo4, HEK293 TRPC4beta/mu-opioid, confirmation (AID 2636;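 active = calcium signal cut by more than 3 SD below the full-agonist control yet still positive, in both repeats and the earlier primary screen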); conditions: at 10 µM; active compounds read high
[6] = molecular target: Short transient receptor potential channel 4 (Mus musculus) (UniProt Q9QUQ5); assay: blockers of DAMGO-evoked TRPC4 calcium flux – cell-based, second round, Fluo4, HEK293 TRPC4beta/mu-opioid, 1 µM, confirmation (AID 2637;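 active = calcium signal ratio cut to more than 3 SD under the fully stimulated control mean yet still positive, in both repeats and the primary screen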); conditions: at 1 µM; active compounds read high
[7] = molecular target: Short transient receptor potential channel 4 (Mus musculus) (UniProt Q9QUQ5); assay: calcium entry via TRPC4 opening agents – cell-based, HEK293 TRPC4/mu-opioid, Fluo-4 calcium, dose response (AID 434937;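 active = primary screen activator hit with a dose response curve and TRPC4 channel activation at any tested dose; inactive = no activation, no dose response, or not a primary hit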)
[8] = molecular target: Short transient receptor potential channel 4 (Mus musculus) (UniProt Q9QUQ5); assay: potentiation of DAMGO-evoked TRPC4 calcium signal – cell-based, HEK293 TRPC4/mu-opioid, Fluo-4 calcium, EC20 DAMGO, dose response (AID 434941;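 active = earlier screen potentiator hit that boosts the TRPC4 ion channel at some dose, with a dose response; inactive = no potentiation, no dose response, or not a prior hit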;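 note: calcium entry triggered by an EC20 dose of DAMGO at the co-expressed mu-opioid receptor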)
[9] = molecular target: Short transient receptor potential channel 4 (Mus musculus) (UniProt Q9QUQ5); assay: block of DAMGO-driven TRPC4 calcium entry – cell-based, HEK293 TRPC4/mu-opioid, Fluo-4 calcium, dose response (AID 434942;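 active = primary screen inhibitor hit that blocks the TRPC4 channel at some tested dose, yielding a dose curve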)
[10] = molecular target: Short transient receptor potential channel 6 (Mus musculus) (UniProt Q61143); assay: TRPC6 blockade by TRPC4 inhibitor hits – cell-based, HEK293, membrane potential dye, duplicate, selectivity assay for TRPC4 inhibitor project, confirmation (AID 434948;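 active = active in primary screen and both duplicates, each dropping signal beyond three positive-control SD with fluorescence still positive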); conditions: HEK293 TRPC6, membrane potential dye fluorescence, at 10 µM; inhibition: active compounds read high, stimulated with maximal-effect acetylcholine unless noted; outcome: stimulated with maximal-effect acetylcholine unless noted
[11] = molecular target: Short transient receptor potential channel 6 (Mus musculus) (UniProt Q61143); assay: TRPC6 opening by TRPC4 activator hits – cell-based, HEK293, membrane potential dye, duplicate, selectivity assay for TRPC4 activator project, confirmation (AID 434950); conditions: HEK293 TRPC6, membrane potential fluorescence, at 10 µM; activation: active compounds read high; outcome: activation;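 for activation: 0% = buffer only wells and 100% = acetylcholine maximal-effect wells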
[12] = molecular target: Short transient receptor potential channel 6 (Mus musculus) (UniProt Q61143); assay: positive modulators of mouse TRPC6 channel – HEK293 cells, membrane potential dye, duplicate, selectivity assay for TRPC4 potentiator project, confirmation (AID 434952;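 active = compound raising the membrane signal above positive-control mean plus 3 SD in both repeats, and a primary screen hit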); conditions: HEK293 TRPC6, membrane potential dye fluorescence, at 10 µM; maximal acetylcholine added after compound unless noted
[13] = molecular target: Short transient receptor potential channel 4 (Mus musculus) (UniProt Q9QUQ5); assay: calcium flux activators in TRPC4/5HT1a cells, counter-screen for TRPC4 activator project, cell-based, second counter screen, HEK293 TRPC4/5HT1a, Fluo-4 (AID 434977;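 active = calcium signal rise above buffer-control mean plus 5 SD in both duplicates, and also a hit in the primary screen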); conditions: Fluo-4 calcium flux, at 10 µM; active compounds read high
[14] = serotonin-gated TRPC4 signal block – cell-based, second counter screen, HEK293 TRPC4/5HT1a, Fluo-4, counter-screen for TRPC4 inhibitor project, confirmation (AID 434978;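 active = primary screen active whose calcium signal fell more than 3 SD beyond the full-serotonin control mean in both duplicate plates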;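 note: serotonin given first at submaximal then at maximal dose after compound preincubation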); conditions: Fluo-4 calcium flux, at 10 µM; inhibition: active compounds read high, serotonin added to trigger calcium flux unless noted; outcome: serotonin added to trigger calcium flux unless noted
[15] = tested on: TRPC4 (mouse), co-expressed with 5HT1a in HEK293; assay: enhancement of serotonin-evoked TRPC4 response – cell-based, second counter screen, HEK293 TRPC4/5HT1a, Fluo-4, counter-screen for TRPC4 potentiator project, confirmation (AID 434979;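 active = signal rise over 3 SD above mean of control wells given weak agonist, in both repeats and first screen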); conditions: Fluo-4 calcium flux, at 10 µM; outcome: serotonin added at its EC20 dose unless noted; potentiation: active compounds read high, serotonin added at its EC20 dose unless noted
[16] = nonspecific calcium rise without TRPC4 – cell-based, HEK293 mu-opioid receptor line, counter-screen for TRPC4 activator project, confirmation (AID 449723;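 active = hit in primary screen, with calcium signal over 5 SD above buffer well mean in both duplicates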;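 note: counter screen cells carry the mu-opioid receptor alone and lack TRPC4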); conditions: HEK293 mu-opioid cells, Fluo-4 calcium fluorescence, at 10 µM; active compounds read high
[17] = nonspecific potentiation of DAMGO calcium response – cell-based, HEK293 mu-opioid receptor line, counter-screen for TRPC4 allosteric potentiator project, confirmation (AID 449724;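 active = calcium signal rise more than 3 SD above the low-dose agonist control mean, in both duplicate plates and the primary screen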); conditions: HEK293 mu-opioid receptor cells, Fluo-4 calcium flux, at 10 µM; compound added before EC20 DAMGO stimulus unless noted
[18] = molecular target: Inward rectifier potassium channel 2 (Mus musculus) (UniProt P35561); assay: inhibition of Kir2.1 inward rectifier potassium flux – cell-based, FluxOR thallium flux, duplicate, confirmation (AID 2032;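 active = Primary-screen hit whose thallium flux fell at least 3 control SD below untreated wells in both duplicates, with normal baseline fluorescence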;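 note: 0% = blank wells without stimulus and 100% = stimulated no-compound controls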); conditions: Kir2.1-expressing cells, FluxOR thallium flux fluorescence, at 10 µM; active compounds read low
[19] = parental HEK293 cell activity, no Kir2.1 – FluxOR thallium flux, duplicate, single concentration, counter-screen for Kir2.1 inhibitor project, confirmation (AID 2105;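 active = dye signal at least 3 control SD above or below untreated wells in both duplicates, raw fluorescence within 3, either direction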;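 for FluxOR signal as % of negative control (100 = no effect): percent is based on the flux ratio of peak minus minimum fluorescence over baseline F0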); conditions: parental HEK293 cells, FluxOR thallium flux fluorescence, at 10 µM; 0% = unstimulated blank wells

Chain of Inward rectifier potassium channel 2 (Mus musculus) (P35561 whole entry, looked up): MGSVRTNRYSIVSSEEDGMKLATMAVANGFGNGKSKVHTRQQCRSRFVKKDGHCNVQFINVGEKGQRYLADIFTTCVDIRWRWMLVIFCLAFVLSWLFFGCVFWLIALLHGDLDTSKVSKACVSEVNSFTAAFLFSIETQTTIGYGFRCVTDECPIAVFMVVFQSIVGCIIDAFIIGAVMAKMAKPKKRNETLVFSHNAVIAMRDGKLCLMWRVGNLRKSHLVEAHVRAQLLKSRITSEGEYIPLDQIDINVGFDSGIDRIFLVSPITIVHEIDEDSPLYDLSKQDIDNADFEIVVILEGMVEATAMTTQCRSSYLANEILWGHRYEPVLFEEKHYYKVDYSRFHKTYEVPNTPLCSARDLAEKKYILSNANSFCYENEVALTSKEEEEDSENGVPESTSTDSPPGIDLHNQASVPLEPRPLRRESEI
Chain of Short transient receptor potential channel 6 (Mus musculus) (Q61143 whole entry, looked up): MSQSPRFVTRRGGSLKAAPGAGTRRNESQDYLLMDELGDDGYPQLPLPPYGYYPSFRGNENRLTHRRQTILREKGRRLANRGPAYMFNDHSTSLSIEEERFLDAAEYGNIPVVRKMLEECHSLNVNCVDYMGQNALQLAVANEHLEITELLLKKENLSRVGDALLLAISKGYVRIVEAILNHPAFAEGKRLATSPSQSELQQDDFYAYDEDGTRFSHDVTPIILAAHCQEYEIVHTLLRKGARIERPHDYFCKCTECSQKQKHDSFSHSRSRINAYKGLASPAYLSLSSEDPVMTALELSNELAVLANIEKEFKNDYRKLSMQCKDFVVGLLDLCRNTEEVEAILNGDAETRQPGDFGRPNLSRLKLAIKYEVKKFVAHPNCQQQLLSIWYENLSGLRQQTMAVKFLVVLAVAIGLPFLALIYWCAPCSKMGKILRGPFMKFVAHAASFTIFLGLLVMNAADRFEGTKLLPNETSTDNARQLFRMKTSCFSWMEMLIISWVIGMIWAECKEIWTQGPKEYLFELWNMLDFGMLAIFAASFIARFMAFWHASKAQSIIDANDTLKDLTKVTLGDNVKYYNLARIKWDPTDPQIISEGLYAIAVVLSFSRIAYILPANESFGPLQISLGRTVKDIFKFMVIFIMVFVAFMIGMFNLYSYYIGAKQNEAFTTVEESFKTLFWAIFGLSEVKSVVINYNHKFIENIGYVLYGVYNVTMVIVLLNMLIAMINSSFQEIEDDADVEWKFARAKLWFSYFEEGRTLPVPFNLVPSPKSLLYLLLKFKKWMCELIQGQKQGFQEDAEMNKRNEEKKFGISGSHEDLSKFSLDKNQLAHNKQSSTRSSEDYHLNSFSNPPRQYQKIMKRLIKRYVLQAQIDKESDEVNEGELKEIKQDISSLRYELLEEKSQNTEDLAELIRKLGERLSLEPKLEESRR
Chain of Short transient receptor potential channel 4 (Mus musculus) (Q9QUQ5 whole entry, looked up): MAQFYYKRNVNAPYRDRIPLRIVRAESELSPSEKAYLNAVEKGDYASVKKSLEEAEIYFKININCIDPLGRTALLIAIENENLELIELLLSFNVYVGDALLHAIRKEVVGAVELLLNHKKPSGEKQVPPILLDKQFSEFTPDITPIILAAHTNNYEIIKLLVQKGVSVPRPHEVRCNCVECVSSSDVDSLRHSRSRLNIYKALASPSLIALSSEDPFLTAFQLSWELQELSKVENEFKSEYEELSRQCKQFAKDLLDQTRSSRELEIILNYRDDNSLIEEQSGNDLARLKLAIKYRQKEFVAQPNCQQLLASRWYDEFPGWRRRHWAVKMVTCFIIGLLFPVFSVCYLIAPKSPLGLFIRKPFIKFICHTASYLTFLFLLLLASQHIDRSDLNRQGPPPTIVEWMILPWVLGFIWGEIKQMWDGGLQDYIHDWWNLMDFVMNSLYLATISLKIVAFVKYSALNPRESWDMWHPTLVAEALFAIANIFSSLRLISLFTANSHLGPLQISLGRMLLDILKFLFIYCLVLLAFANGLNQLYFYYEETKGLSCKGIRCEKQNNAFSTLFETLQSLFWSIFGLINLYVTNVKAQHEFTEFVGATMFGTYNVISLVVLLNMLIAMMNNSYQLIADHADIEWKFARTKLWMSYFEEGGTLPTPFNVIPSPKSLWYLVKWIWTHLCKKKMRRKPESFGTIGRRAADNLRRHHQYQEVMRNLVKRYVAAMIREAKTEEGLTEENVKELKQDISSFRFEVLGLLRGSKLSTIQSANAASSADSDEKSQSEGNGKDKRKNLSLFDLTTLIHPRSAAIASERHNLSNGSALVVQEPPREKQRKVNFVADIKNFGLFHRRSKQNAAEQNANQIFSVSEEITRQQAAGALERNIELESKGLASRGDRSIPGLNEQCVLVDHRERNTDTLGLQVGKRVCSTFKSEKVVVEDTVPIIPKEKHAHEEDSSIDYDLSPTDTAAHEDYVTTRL

CCN1CC2C3CCC(C)(O3)C2C1 (configuration not stated)
inactive: outcome [1] | outcome [2] | outcome [3] | outcome [4] | outcome [5] | outcome [6] | outcome [7] | outcome [8] | outcome [9] | outcome [10] | outcome [11] | outcome [12] | outcome [13] | outcome [14] | outcome [15] | outcome [16] | outcome [17]

COC(=O)C(O)(c1ccc(NC(=S)NC(=O)c2ccc(Cl)cc2Cl)c(C)c1)C(F)(F)F (configuration not stated)
active: potentiation [4] 18% | potentiation [15] 24.2%
inactive: outcome [1] | outcome [2] | outcome [3] | outcome [5] | outcome [6] | outcome [7] | outcome [8] | outcome [9] | outcome [10] | outcome [11] | outcome [12] | outcome [13] | outcome [14] | outcome [16] | outcome [17]

Cc1c(P(=S)(c2ccccc2)c2ccccc2)[n+]2ccccc2n1C
inactive: outcome [1] | outcome [2] | outcome [3] | outcome [4] | outcome [5] | outcome [6] | outcome [7] | outcome [8] | outcome [9] | outcome [10] | outcome [11] | outcome [12] | outcome [13] | outcome [14] | outcome [15] | outcome [16] | outcome [17]

CCn1ccnc1CN1CCCC(C(=O)c2cccc(C(F)(F)F)c2)C1 (configuration not stated)
inactive: outcome [1] | outcome [2] | outcome [3] | outcome [4] | outcome [5] | outcome [6] | outcome [7] | outcome [8] | outcome [9] | outcome [10] | outcome [11] | outcome [12] | outcome [13] | outcome [14] | outcome [15] | outcome [16] | outcome [17]

CCOc1cccc(=NC2CCCCC2)c2c(C)[nH]c(C)c12
active: Tl flux remaining, % of negative control (active compounds read low) [18] 46.5%
inactive: outcome [19]

CN(CCOc1ccc(C=C2C(=O)NC(=O)NC2=O)cc1)c1ccccn1
inactive: outcome [1] | outcome [2] | outcome [3] | outcome [4] | outcome [6] | outcome [7] | outcome [8] | outcome [9] | outcome [10] inactive [setting not given] | outcome [11] | outcome [12] inactive [setting not given] | outcome [13] | outcome [14] inactive [setting not given] | outcome [15] inactive [setting not given] | outcome [16] | outcome [17] inactive [setting not given]
active: inhibition [5] 61%

CNCC(O)c1cc(F)c(OCc2ccccc2)c(OCc2ccccc2)c1F (configuration not stated)
active: Tl flux remaining, % of negative control (active compounds read low) [18] 34.5% | FluxOR signal as % of negative control (100 = no effect) [19] 74%

COC(=O)C1=C(c2cc3ccccc3s2)C[C@@H]2CC[C@H]1N2C(=O)NCCO
active: activation [11] 27%
inactive: outcome [1] | outcome [2] | outcome [3] | outcome [4] | outcome [5] | outcome [6] | outcome [7] | outcome [8] | outcome [9] | outcome [10] | outcome [12] | outcome [13] | outcome [14] | outcome [15] | outcome [16] | outcome [17]

Fc1ccc(N2CCN(Cc3ccc4c(c3)OCO4)CC2)cc1
inactive: outcome [19]
active: Tl flux remaining, % of negative control (active compounds read low) [18] 36.5%

CCNc1cc(N2CCNCC2)ccc1[N+](=O)[O-]
active: potentiation [3] 35% | potentiation [4] 19% | potentiation [15] 17.7%
inactive: outcome [1] | outcome [2] | outcome [5] | outcome [6] | outcome [7] | outcome [8] | outcome [9] | outcome [10] | outcome [11] | outcome [12] | outcome [13] | outcome [14] | outcome [16] | outcome [17]

CC(Cc1ccccc1Sc1ccccc1)N(C)C (configuration not stated)
inactive: outcome [1] | outcome [2] | outcome [3] | outcome [4] | outcome [5] | outcome [6] | outcome [7] | outcome [8] | outcome [9] | outcome [10] | outcome [11] | outcome [12] | outcome [13] | outcome [14] | outcome [15] | outcome [16] | outcome [17]

Clc1ccc(OCC#CCN2CCCC2)cc1
active: potentiation [3] 30% | potentiation [15] 26%
inactive: outcome [1] | outcome [2] | outcome [4] | outcome [5] | outcome [6] | outcome [7] | outcome [8] | outcome [9] | outcome [10] | outcome [11] | outcome [12] | outcome [13] | outcome [14] | outcome [16] | outcome [17]

O=[N+]([O-])c1ccc(N2CCNCC2)cc1N1CCCCCC1
inactive: outcome [1] | outcome [2] | outcome [3] | outcome [4] | outcome [5] | outcome [6] | outcome [7] | outcome [8] | outcome [9] | outcome [10] | outcome [11] | outcome [12] | outcome [13] | outcome [14] | outcome [16] | outcome [17]
active: potentiation [15] 13.3%

CCNCCNc1ccc([N+](=O)[O-])c2cccnc12
inactive: outcome [1] | outcome [2] | outcome [4] | outcome [5] | outcome [6] | outcome [7] | outcome [8] | outcome [9] | outcome [10] | outcome [11] | outcome [12] | outcome [13] | outcome [14] | outcome [15] | outcome [16] | outcome [17]
active: potentiation [3] 11%

Clc1ccc(N2CCNCC2)nn1
inactive: outcome [1] | outcome [2] | outcome [4] | outcome [5] | outcome [6] | outcome [7] | outcome [8] | outcome [9] | outcome [10] | outcome [11] | outcome [12] | outcome [13] | outcome [14] | outcome [16] | outcome [17]
active: potentiation [3] 14% | potentiation [15] 16.3%

C#CCN1C(=O)C2(C(C#N)=C(N)OC(C)=C2C(=O)OCc2ccccc2)c2ccccc21 (configuration not stated)
inactive: outcome [1] | outcome [2] | outcome [3] | outcome [5] | outcome [6] | outcome [7] | outcome [8] | outcome [9] | outcome [10] | outcome [11] | outcome [12] | outcome [13] | outcome [14] | outcome [16] | outcome [17]
active: potentiation [4] 11% | potentiation [15] 28.9%
